Results: ChEMBL document CHEMBL3988442, “University of Dundee, Small-Polar-MMV Screening Library” (2021)
Screen size: about 48,000 compounds; about 13,000 (27%) showed an effect of 50% or more. Some of the results follow.

Tested on: Wolbachia pipientis
Assay: Anti-Wolbachia Cell-Based Screen
Assay type: functional
Set-up: scale not given: in the data most compounds retested in dose-response had high values
Conditions: 5 µM

SMILES	Percent Effect [%]
Cc1c(CNCC(C)Oc2cccnc2)c2ccccc2n1CC(N)=O (stereo not given)	60.46
COc1c(C2CCCN2C(=O)c2nccnc2N)c(C)nn1C (stereo not given)	108.6
Cn1cc(CCC(=O)N2C[C@H]3CC[C@@H]2CN(Cc2ccccc2)C3)cn1	-15.29
Cc1cc(C)n(CC2(CNC(=O)C(c3ccc(F)cc3)N(C)C)CC2)n1 (stereo not given)	1.569
Cn1cnc2c1C(COCC1CC1)CN(c1ncccn1)C2.O=C(O)C(F)(F)F.O=C(O)C(F)(F)F (stereo not given)	100.9
NC(=O)c1cncc(N2CCN(Cc3ccc(F)cc3Cl)CC2)n1	-6.115
CCC(CO)N(Cc1ccccn1)C(=O)c1ncccc1C (stereo not given)	-0.3576
CC(=O)Nc1ccc(S(=O)(=O)NC(=O)CCC2CCCO2)cc1 (stereo not given)	-4.56
CCc1nnc(CN(C)Cc2cccc(C(=O)Nc3nccs3)c2)o1	-6.732
Cc1cc(C(=O)N2C[C@@H](C(=O)O)[C@H](C(C)C)C2)cs1	38.77
Cc1ccc(CN2C[C@@H](c3ccccc3)[C@@]3(CCNC3=O)C2)o1	33.3
Cc1ncc(CC(=O)N2CCCC(COc3ccccc3F)C2)c(=O)[nH]1 (stereo not given)	16.93
CN1CCC(NC(=O)Nc2ccc(F)c(-n3cccc3)c2)C1=O (stereo not given)	0.2161
Cc1c(C(=O)N2CCCC(n3cncn3)C2)cnn1C (stereo not given)	111.3
Cc1cccc(C)c1OC1CCN(Cc2ccn(C)c(=O)c2)CC1	80.01
Cc1cnc(N2CC3(CCN(C(=O)c4ccoc4)C3)C2)nc1	-4.182
Cc1cc2nc(C(C)C)cc(N[C@H](C(N)=O)C(C)C)n2n1	-8.312
COc1ccc(CN2CCC(O)CC2)c(OC)c1	-14.46
COCCCN1CC2(CCCN(c3ncc(Cl)cc3F)C2)CCC1=O (stereo not given)	-2.307
CC(O)CNc1nc(-c2cccnc2)nc2c1CCC2 (stereo not given)	-9.754
N#Cc1cc2c(nc1O)CCCCC2	109.4
CC(C)CC(=O)N1CC[C@@H]2[C@H](CC1)N(Cc1cccnc1)CCS2(=O)=O.O=C(O)C(F)(F)F.O=C(O)C(F)(F)F	108.2

SMILES	Percent Effect [%]
Cc1ccc(CNCC2Cn3nncc3CO2)s1 (stereo not given)	98.39
CC(=O)N1CC[C@@]2(O)CCCC[C@H]2[C@@H]1c1ccccc1	132.1
Cc1ccc(C(C(=O)N(C)CCc2cn[nH]c2)N(C)C)cc1 (stereo not given)	3.285
COc1ccccc1-c1noc(CCC(=O)NC(C)Cn2cccn2)n1 (stereo not given)	-41.91
CS(=O)(=O)N1CCN(CC(O)COc2ccc(Cl)cc2)CC1 (stereo not given)	153.2
CN(CCc1cccs1)C1CCCN(Cc2noc(C3CC3)n2)C1 (stereo not given)	-17.24
c1ccc(OCCN2CCC(c3nnc(-c4cccnc4)o3)CC2)cc1	108.1
CCN(CC)CCN(C)c1nc(-c2ccc(Cl)cc2)nc2c1CNC2	-44.78
CC(C)COCC1CN(Cc2ccco2)Cc2ncn(C)c21 (stereo not given)	120.7
Cc1nc(N2CCOCC2)nc(C)c1NS(=O)(=O)c1ccccc1	4.303
O=C(O)C(=O)O.c1ccc2c(c1)SCCC2NCc1ccc(N2CCOCC2)cc1 (stereo not given)	-0.4171
CCn1cc(CNC2CC(=O)N(CCc3cccc(Cl)c3)C2)cn1 (stereo not given)	-6.807
O=C(O)C(F)(F)F.O=C1CC[C@H]2[C@H](CCN2C(=O)C2CCOCC2)N1Cc1ccncc1	25.13
COc1ccc(-c2noc(-c3ccc(N4CCC[C@H]4CO)nc3)n2)cc1	-7.045
Cc1ccc(CN2CC(O)CN(C(=O)C3CC3)CC2=O)cc1 (stereo not given)	98.84
COc1ccnc(NC2CCN(CC(=O)N3CCCC3)CC2)n1	-3.698
Cc1occc1C(=O)NCC(=O)N1CCCC(c2ccccc2)CC1 (stereo not given)	4.823
CC(C)c1ccc(-c2nonc2N)cc1	135.4
Cc1ccc(N2CCCC(N(C)Cc3nnc(C4CC4)o3)C2)nn1 (stereo not given)	-13.84
Cc1ccoc1C(=O)N1CC[C@@]2(C[C@H](NS(C)(=O)=O)CCO2)C1	-10.72
CN(Cc1ccccc1)C(=O)CCN1CCC2(CC1)[C@H](O)C[C@@H]2O	-5.462
COc1cnc(N2CCCN(Cc3ccc(F)cc3)CC2)nc1	0.06599

SMILES	Percent Effect [%]
Clc1ccc(CN(CCN2CCOCC2)Cc2cccnc2)c(Cl)c1	143.8
CC(C)N(CC(N)=O)Cc1csc(COc2ccc(F)cc2)n1	-2.254
CCC(=O)Nc1ccc2c(c1)CN(C(=O)c1ccco1)CC2	20.51
Cc1ncc(C(=O)N2CCC(C(=O)NC3CCCC3)C2)c(C)n1 (stereo not given)	133.9
COC1CCCN(Cc2nc(Cc3ccccc3F)no2)C1 (stereo not given)	-1.199
CC(C)N1CCC(c2nccnc2Nc2ncccn2)CC1	97.4
CN(C)c1cnn(CC(=O)N2CCCCCC2)c(=O)c1	2.501
CC(C)Cc1ncc2c(n1)CN(c1cc(N)nc(N)n1)C2	16.38
CNc1ncc(CN(C)C(=O)CCc2[nH]nc3c2CCCC3)cn1	98.75
COc1ccc2c(c1)CCCN2C(=O)c1cccc(N(C)C)c1	-8.665
Cc1noc(C)c1CN1CCOCC12CCN(c1ncccn1)CC2.O=C(O)C(F)(F)F	113.5
Cc1cc(C)n(CC2CCCN2C(=O)c2ccc(NC3CC3)nc2)n1 (stereo not given)	104.7
Cc1c(C(=O)NCCC(=O)N2CCCC2)cccc1-c1ccccn1	102.1
CCc1nnc(CN2CCN(c3cccc(OC)c3)C(=O)C2)o1	104.5
Cc1cc(I)cnc1NC(=O)C(C)(C)C	-4.531
CCN(CCO)C(=O)Nc1ccc(OCCOC)nc1	0.2723
C=C(C)CN(CC)C(=O)Nc1ccccc1CN(C)C(C)=O	4.408
Cn1cc(CN2CCC3(CC2)CN(c2cccnc2)C(=O)CO3)cn1	89.07
CC(C)NC(=O)c1ccc2nnc(C3CN(C)CCN3C)n2c1.O=C(O)C(F)(F)F.O=C(O)C(F)(F)F (stereo not given)	-4.33
COCCN(C)CCN1CC2(CCN(C3CCOC3)CC2)OC1=O (stereo not given)	-5.724
Cc1cccc2nc(CN3CCCC(Cn4ccnn4)C3)cc(=O)n12 (stereo not given)	-2.392
COCc1cccc(NC(=O)NCc2ncc(C)c(OC)c2C)c1	-10.08

SMILES	Percent Effect [%]
CS(=O)(=O)c1nccn1CCOc1ccccc1F	21.64
Fc1ccc(Cn2ncc3c2CN(c2ncccn2)C3)cc1	-12.4
Cc1cc(CN2CCN(C(C)c3nc(C(C)C)no3)CC2)no1 (stereo not given)	1.416
CCN(Cc1nc2c(cnn2C)c(=O)[nH]1)c1ccc(OC)c(OC)c1	11.95
COC(=O)CCNC(=O)c1c[nH]cc1-c1ccccc1OC	1.896
Cc1noc(Cl)c1CC(=O)NCCOc1ccc(F)cc1F	16.27
Cc1nnc(N2C[C@H](OCC3CCCC3)[C@H]3OCCC[C@H]32)s1.O=C(O)C(F)(F)F	-7.444
N#Cc1ccsc1N1CCC(Sc2ncc[nH]2)C1=O (stereo not given)	95.53
Cc1noc(C[C@@H]2COC[C@H]3CN(C(=O)C4=CCCC4)C[C@@H]23)n1	-8.987
CCn1c(=O)c2sccc2n(CC(=O)Nc2cccc(Cl)c2)c1=O	148.7
CCC(CC)c1cc(CNC(=O)N2CCCC(c3ncc[nH]3)C2)on1 (stereo not given)	-2.928
CCc1nnc2n1CCN(c1nc3ccccc3o1)C2	-17.82
CCN(CC)C(=O)Cn1c(C)cc2nc(SC)n(CC(C)C)c(=O)c21	2.572
O=C(NCC(O)c1ccc(F)c(F)c1)c1cccnc1O (stereo not given)	-2.059
CC(=O)c1cccc(NC(=O)CN2CCCCC2C2OCCO2)c1 (stereo not given)	12.92
C1CC(CN2C[C@@H]3C[C@@H](c4nnc(C5CC5)o4)O[C@@H]3C2)C1	108.7
Cc1cc(C)n(CC2CN(Cc3noc(C)n3)CCO2)n1 (stereo not given)	98.99
Cn1ccnc1CN1C[C@@H](CN2CCC(CO)CC2)[C@@H](CO)C1	-24.97
CCC[C@@H]1CN(Cc2ccc(N(C)C)nc2)C[C@H]1N(C)C	-0.1894
Cc1cccc(S(=O)(=O)NCc2cccc(CS(C)(=O)=O)c2)c1	-26.55
CCOC(C)c1noc(CN2CCN(c3nnc(C)s3)CC2)n1 (stereo not given)	-0.8403
COc1ccc(C(=O)N2CCC(Nc3cccnn3)CC2)c(OC)c1	-3.344

SMILES	Percent Effect [%]
CSCCNC(=O)c1coc(COc2ccc(F)cc2)n1	-7.576
CC(C)n1[nH]c(=O)c2c1NC(=O)CSC2C1CCCCC1 (stereo not given)	-15.8
CNC(=O)c1nc2c(s1)CCN(C(=O)c1ccc(OC)cc1)CC2	-5.332
CCn1c(N)nc2cc(C(=O)N3CCN(c4ccncc4)CC3)cnc21	-2.234
COc1ccccc1C(O)CNC(=O)NCc1cccnc1OC (stereo not given)	-5.086
Cc1cc(C(=O)NCC2CCS(=O)(=O)C2)ccc1NC(=O)c1ccco1 (stereo not given)	105.8
COc1ccccc1OC1CN(C(=O)C2CNCC(=O)N2)C1 (stereo not given)	3.442
O=C(CCn1cccn1)N1CCN(CC(F)F)CC1	6.604
Cc1ccc(-c2cc(C(=O)NCCCc3csc(N)n3)[nH]n2)s1	-6.732
Cc1cc(NC(=O)N(Cc2ccc(C#N)cc2)C(C)C)no1	2.443
CN(C(=O)Cn1nc(-c2ccc(F)cc2)oc1=O)c1ccccc1	-62.32
COc1ccc(C(=O)N2C[C@@H](NC(=O)N(C)C)[C@H](C(C)C)C2)c(OC)n1	83.06
CC(NC(=O)COc1ccc(F)cc1)c1nnc2n1CCCCC2 (stereo not given)	-2.87
Cc1cc(C(=O)N2CCC(CCn3cccn3)CC2)c(C)o1	-7.806
CN(C)C(=O)N1CCC2(CC(=O)N(c3ccc4c(c3)OCO4)C2)C1 (stereo not given)	3.437
CC(C)c1nc(C2CCCN2C(=O)c2nccnc2N)no1 (stereo not given)	-0.7868
Cc1ncsc1-c1nc(Cc2cccs2)nn1C1CCN(C)CC1	-9.082
CCCN1CCCN(C(=O)c2ccc(Oc3cccnc3)cc2)CC1	1.766
CCOCC1CN(C(=O)CS(C)(=O)=O)Cc2cnn(C)c21.O=C(O)C(F)(F)F (stereo not given)	16.84
CCC(CO)N(Cc1ccccc1C)Cc1ccccc1C(=O)O (stereo not given)	-4.887
Cc1csc2ncc(-c3ccnc(N4CCC[C@H](C(N)=O)C4)n3)c(=O)n12	107.6
Cc1cccc(CN(Cc2ccc(C)o2)C2CC(C)(C)NC(C)(C)C2)n1.O=C(O)CC(O)(CC(=O)O)C(=O)O	-13.89
